Inconclusive results are not listed. Active and inactive are the calls of the source. How the source made its calls, unless noted: active means hit-call score of the fitted dose curve at least 0.9, where 1 is the maximum; inactive means score below 0.9.
Experiments:
[1] = CCTE_Shafer_MEA_dev_firing_rate_mean: CCTE's Neural Network Formation Assay for Mean Firing Rate, Shafer Lab (AID 2284031);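 further: curve fitted for loss of firing so AC50 reflects decreased mean firing rate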
In short: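 Primary rat cortical neurons on 48-well MEA plates, exposed from plating day 0 with dosing renewed on DIV 5 and 9. Mean well firing rate over active electrodes, recorded days 5, 7, 9, 12, summarised as trapezoidal AUC.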

[2] = CCTE_Shafer_MEA_dev_per_burst_spike_percent: CCTE's Neural Network Formation Assay for Percent of Spikes in a Burst, Shafer Lab (AID 2284032);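 further: fitted as a decrease in burst spike percentage below DMSO baseline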
In short: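 Rat primary cortical neurons on 16-electrode MEA wells, dosed from plating day 0 for 12 days with renewal on DIV 5 and 9; spikes-in-bursts percentage averaged over bursting electrodes, collapsed as AUC across days 5, 7, 9, 12; loss direction versus DMSO.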

[3] = CCTE_Shafer_MEA_dev_active_electrodes_number: CCTE's Neural Network Formation Assay for Number of Active Electrodes, Shafer Lab (AID 2284040; active means hit-call score of the fitted dose curve at least 0.9, where 1 is the maximum;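 further: potency for loss of active electrodes versus DMSO so lower counts are hits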)
In short: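 Primary rat cortical neurons on 16-electrode MEA wells, exposed from day 0 through day 12 with compound renewed at DIV 5 and 9 feeds. Active electrodes (mean firing ≥5 spikes/min) counted at DIV 5, 7, 9, 12; trapezoidal AUC across days, loss-of-signal versus DMSO.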

[4] = CCTE_Shafer_MEA_dev_burst_rate: CCTE's Neural Network Formation Assay for Burst Rate, Shafer Lab (AID 2284042);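 further: potency for loss of burst rate below DMSO control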
In short: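 Primary rat cortical neurons on PEI-coated 48-well MEA plates (laminin added with cells at plating) (16 electrodes/well), exposed from plating to day 12, dosing renewed at DIV 5 and 9. Burst rate averaged over active electrodes, recorded DIV 5, 7, 9, 12, summarized as AUC; loss versus DMSO.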

[5] = CCTE_Shafer_MEA_dev_bursting_electrodes_number: CCTE's Neural Network Formation Assay for Number of Bursting Electrodes, Shafer Lab (AID 2284043; active means hit-call score of the fitted dose curve at least 0.9, where 1 is the maximum;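 further: potency is for loss of bursting electrodes relative to DMSO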)
In short: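 Primary rat cortical neurons were cultured on PEI-coated 48-well MEA plates (16 electrodes/well) and exposed from plating through day 12, with compound renewed at feeds on DIV 5 and 9. Electrodes bursting ≥1 per 2 min were counted on DIV 5, 7, 9, 12; trapezoidal AUC taken.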

[6] = CCTE_Shafer_MEA_dev_per_burst_interspike_interval: CCTE's Neural Network Formation Assay for Burst Interspike Interval, Shafer Lab (AID 2284044);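 further: potency for a decrease of within-burst interspike interval below DMSO level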
In short: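 Readout is the average time between spikes inside single-electrode bursts, taken as a well mean across bursting electrodes. Cortical neurons from rat developed networks on MEA plates under continuous 12-day exposure; recordings on days 5, 7, 9 and 12 were integrated by trapezoidal AUC.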

[7] = CCTE_Shafer_MEA_dev_burst_duration_mean: CCTE's Neural Network Formation Assay for Mean Burst Duration, Shafer Lab (AID 2284045)
In short: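 Primary rat cortical neurons on PEI-coated 16-electrode MEA wells, exposed from plating through day 12 with compound renewed at DIV 5 and 9; spontaneous activity recorded days 5, 7, 9, 12. Well-mean burst duration collapsed as trapezoidal AUC, fitted for loss versus DMSO.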

[8] = CCTE_Shafer_MEA_dev_interburst_interval_mean: CCTE's Neural Network Formation Assay for Mean Interburst Interval, Shafer Lab (AID 2284046);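 further: well-mean interburst interval of bursting electrodes as AUC over four recording days; curve fitted for decrease in interburst interval relative to DMSO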
In short: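 Recordings on days 5, 7, 9 and 12 give well-mean interburst interval across actively bursting electrodes, summarized as area under the curve. Cultures: rat cortical neurons, continuous exposure from day 0, compound renewed at feeds; decrease analyzed versus DMSO.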

[9] = CCTE_Shafer_MEA_dev_inter_network_spike_interval_mean: CCTE's Neural Network Formation Assay for Mean Inter-network Spike Interval, Shafer Lab (AID 2284047)
In short: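 Primary rat cortical neurons on 16-electrode MEA wells, exposed from plating day 0 through DIV 12, compound renewed at DIV 5 and 9 media changes. Mean interval between network-spike peaks recorded DIV 5, 7, 9, 12; collapsed as trapezoidal AUC, fitted downward versus DMSO.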

[10] = CCTE_Shafer_MEA_dev_network_spike_number: CCTE's Neural Network Formation Assay for Number of Network Spikes, Shafer Lab (AID 2284048);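 further: fit as a loss of signal meaning fewer network spikes than DMSO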
In short: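 Primary rat cortical neurons were seeded at 1.5 x 10^5 cells/well on PEI-coated 16-electrode MEA wells with laminin, exposed from plating day 0, compound renewed at DIV 5 and 9. Network spikes were recorded on days 5, 7, 9, 12 and summarized as trapezoidal AUC versus DMSO.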

[11] = CCTE_Shafer_MEA_dev_network_spike_peak: CCTE's Neural Network Formation Assay for Mean Number of Electrodes in Network Spike, Shafer Lab (AID 2284049);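 further: fitted for loss of signal meaning fewer electrodes in network spikes than DMSO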
In short: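 Continuous 12-day exposure of rat cortical cultures, starting at plating, on MEA plates. Endpoint: electrodes participating in network-spike peaks, AUC across DIV 5–12, DMSO as negative control.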

[12] = CCTE_Shafer_MEA_dev_spike_duration_mean: CCTE's Neural Network Formation Assay for Mean Spike Duration, Shafer Lab (AID 2284051);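 further: mean network spike duration pooled as area under curve over DIV 5 to 12 recordings; potency for a decrease in mean network spike duration versus DMSO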
In short: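 Primary rat cortical neurons on 16-electrode MEA wells (PEI-coated, laminin in plating drop), exposed from plating through DIV 12 with compound renewed at DIV 5 and 9. Mean network-spike duration recorded DIV 5, 7, 9, 12; trapezoidal AUC across days, DMSO baseline.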

[13] = CCTE_Shafer_MEA_dev_network_spike_duration_std: CCTE's Neural Network Formation Assay for Standard Deviation of Network Spike Duration, Shafer Lab (AID 2284052);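 further: area under curve of spike duration SD across recording days 5 to 12; hits are decreases in network spike duration SD versus DMSO vehicle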
In short: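 Primary rat cortical neurons on PEI-coated 16-electrode MEA wells, exposed from plating day 0 through day 12 with compound renewed at DIV 5 and 9. Network spike duration SD recorded on days 5, 7, 9, 12, collapsed as trapezoidal AUC; loss-of-signal fit versus DMSO.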

[14] = CCTE_Shafer_MEA_dev_per_network_spike_spike_number_mean: CCTE's Neural Network Formation Assay for Mean Number of Spikes in a Network Spike, Shafer Lab (AID 2284053);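 further: fitted as decrease in spikes per network spike relative to DMSO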
In short: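 Primary rat cortical neurons on 48-well, 16-electrode MEA plates were exposed from plating to DIV 12, with dosing renewed on DIV 5 and 9. Spikes per network spike (0.05 s peak window) were recorded on DIV 5, 7, 9 and 12 and collapsed as trapezoidal AUC versus DMSO.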

[15] = CCTE_Shafer_MEA_dev_per_network_spike_spike_percent: CCTE's Neural Network Formation Assay for Percent of Spikes in a Network Spike, Shafer Lab (AID 2284054)
In short: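 Primary rat cortical neurons on 16-electrode MEA wells (PEI-coated, laminin at plating), exposed from day 0 with renewal at DIV 5 and 9; spikes within 0.05 s of network-spike peaks over total spikes, AUC across days 5, 7, 9, 12.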

[16] = CCTE_Shafer_MEA_dev_LDH: CCTE's Lactate Dehydrogenase Assay for Cytotoxicity in the Neural Network Formation Assay, Shafer Lab (AID 2284068; active means hit-call score of the fitted dose curve at least 0.9, where 1 is the maximum;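 further: exposure for twelve days from plating with re-dosing on DIV 5 and 9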)
In short: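 Primary rat cortical neurons were plated on PEI/laminin MEA plates and exposed from day 0 for twelve days, with compound renewed at DIV 5 and 9. Cytotoxicity was determined by spectrophotometric LDH assay relative to DMSO.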

[17] = CCTE_Shafer_MEA_dev_AB: CCTE's Alamar Blue Assay for Cytotoxicity in the Neural Network Formation Assay, Shafer Lab (AID 2284083; active means hit-call score of the fitted dose curve at least 0.9, where 1 is the maximum;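 further: twelve days of exposure from plating with re-dosing on DIV 5 and 9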)
In short: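 Primary rat cortical neurons on PEI-coated 48-well MEA plates, 1.5 x 10^5 cells/well in laminin drop; compound exposure from day 0 of plating for twelve days, renewed at medium changes on DIV 5 and 9. Viability read as resazurin reduction by fluorescence, relative to DMSO.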

[18] = CCTE_Shafer_MEA_dev_mutual_information_norm: CCTE's Neural Network Formation Assay for Mutual Information Normalization, Shafer Lab (AID 2284091);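 further: mutual information between electrodes summarised as area under curve across four recording days; potency is for a decrease in mutual information relative to DMSO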
In short: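 Rat cortical cultures, 48-well MEA, continuous exposure DIV 0–12 with full media/compound change DIV 5 and 9. Readout: inter-electrode mutual information, AxIS adaptive spike detection; AUC across DIV 5/7/9/12 recordings; DMSO baseline, negative fitting direction.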

[19] = CCTE_Shafer_MEA_dev_correlation_coefficient_mean: CCTE's Neural Network Formation Assay for Mean Correlation Coefficient, Shafer Lab (AID 2284093);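 further: well mean pairwise spike train correlation integrated as AUC over recording days 5 to 12; potency fitted for loss of correlation relative to DMSO vehicle wells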
In short: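 Spontaneous activity recorded on days 5, 7, 9 and 12 post-plating; pairwise spike correlations are averaged across active electrodes and collapsed to an area-under-curve. Rat cortical cultures are dosed from plating through 12 days, with compound renewed at media changes.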

[20] = UKN2_HCS_IMR90_neural_migration: University of Konstanz (UKN) Leist Lab Neural Crest Cell Migration Assay in human induced IMR90 Pluripotent Stem Cells (UKN2) (AID 2284204); conditions: actives raise or lower the signal
In short: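 iPSC-derived IMR90 neural crest cells on PLO/laminin/fibronectin were seeded around silicone stoppers; after stopper removal, migration in N2-S medium with EGF and FGF ran 24 h before 24 h chemical exposure. Calcein-AM/Hoechst high-content imaging; bidirectional fit versus DMSO.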

[21] = IUF_NPC1b_proliferation_BrdU_72hr: Leibniz Research Institute for Environmental Medicine (IUF) 72-hour Neural Progenitor Cell Bromodeoxyuridine (BrdU) Proliferation Assay (NPC1b) (AID 2284207)
In short: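 hNPC spheres (primary, GW 16-19 fetal cortex), single sphere/well, EGF+FGF medium; 72 h compound, no renewal; BrdU pulse last 16 h; luminescent ELISA; activity vs DMSO baseline; growth-factor withdrawal as positive control.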

[22] = IUF_NPC1a_proliferation_area_72hr: Leibniz Research Institute for Environmental Medicine (IUF) 72-hour Neural Progenitor Cell Proliferation Area Assay (NPC1a) (AID 2284208)
In short: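 hNPC spheres (human fetal cortex, GW 16-19), one per poly-Hema U-bottom well; EGF+FGF medium; dosed day 0, no re-dosing; 72 h, 37C, 5% CO2; phase-contrast sphere area; DMSO = baseline; minus-GF = positive ctrl.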

[23] = IUF_NPC1_viability_72hr: Viability Assessment at 72 hours in the Leibniz Research Institute for Environmental Medicine (IUF) Neural Progenitor Cell Proliferation Assay (NPC1) (AID 2284209)
In short: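 Single spheres (0.25-0.35 mm) of human fetal cortex-derived neural progenitor cells were grown in proliferation medium with EGF and FGF at 37C and 5% CO2. They were exposed for 72 h without renewal, and viability was read by alamar blue resorufin fluorescence.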

[24] = CCTE_Mundy_HCI_Cortical_Synap_Neur_Matur_NeuriteSpotCountPerNeuriteLength: CCTE's Synaptogenesis and Neurite Maturation Assay in rat cortical cells for Neurite Spot Count per Neurite Length, Mundy Lab (AID 2284210)
In short: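 Rat primary cortical cultures, glia arrested with AraC at DIV 5, were dosed with media change at DIV 7 and fixed at DIV 12. Synaptophysin puncta per MAP2-labelled neurite length were quantified by high-content imaging versus DMSO.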

[25] = CCTE_Mundy_HCI_Cortical_NOG_NeuriteCount: CCTE's Neurite Outgrowth Assay in rat cortical cells for Neurite Count, Mundy Lab (AID 2284212);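 further: cells fixed about two days after chemical exposure began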
In short: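 Neurite number per cell from high-content imaging of betaIII-tubulin immunostaining, with Hoechst nuclear counterstain.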

## C[C@@H]1CCO[C@H]2Cn3cc(C(=O)NCc4ccc(F)cc4F)c(=O)c(O)c3C(=O)N12
[1]
  AC50: 2570 nM (active)
[2]
  AC50: 1640 nM (active)
[3]
  AC50: 1460 nM (active)
[4]
  AC50: 1670 nM (active)
[5]
  AC50: 1650 nM (active)
[6]
  AC50: 1800 nM (active)
[7]
  outcome: inactive
[8]
  AC50: 1740 nM (active)
[9]
  outcome: inactive
[10]
  AC50: 1540 nM (active)
[11]
  AC50: 1110 nM (active)
[12]
  AC50: 901 nM (active)
[13]
  outcome: inactive
[14]
  AC50: 983 nM (active)
[15]
  AC50: 691 nM (active)
[16]
  AC50: 1070 nM (active)
[17]
  AC50: 1800 nM (active)
[18]
  AC50: 1550 nM (active)
[19]
  AC50: 1520 nM (active)
[20]
  outcome: inactive
[21]
  outcome: inactive
[22]
  outcome: inactive
[23]
  outcome: inactive
[24]
  AC50: 7380 nM (active)
[25]
  outcome: inactive

Reference: PubChem BioAssay (EPA / NIEHS)
